Measurements as given in PubChem BioAssay AID504429 (National Center for Advancing Translational Sciences (NCATS), 2011).
This is one part of the list. The source made the active and inactive calls.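 Rule for the calls: active = compounds whose dose response shows an inhibitor phenotype against the kinase Dyrk1b; inactive = compounds showing no inhibitor phenotype.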

Target: Dual specificity tyrosine-phosphorylation-regulated kinase 1B (Homo sapiens) (UniProt Q9Y463)
Assay: Kinase Inhibition Study on Inhibitors of Dyrk1b (Reaction Biology data)
Settings: Recombinant Dyrk1b kinase assay, 10 uM ATP
Description: NIH Molecular Libraries Probe Production Centers Network [MLPCN] NIH Chemical Genomics Center [NCGC] MLPCN Grant: 1R03MH084827-01 Assay Submitter (PI): Tom Misteli NCGC Assay Overview: Alternative splicing of pre-mRNAs plays a major role in the regulation of eukaryotic gene expression. Alternative splicing is now thought to be one of the primary reasons for the complexity of higher organisms leading to an average of three protein isoforms per gene. Aberrant splicing can lead to a number of diseases and is known to play a role in rare genetic diseases such as progeria syndrome. Hutchinson-Gilford Progeria Syndrome (HGPS) is a pediatric premature aging disease caused by a spontaneous mutation in the lamin A/C (LMNA) gene due to a single point mutation in the lamin A gene effecting 1 in 4 million people. To identify both specific splicing modulators of the lamin A gene as well as general splicing modulators, a cell-based HTS assay was developed using a minigene reporter system (AIDs, 1459 & 1487). […] The Clk family is part of the CMGC group of protein kinases which includes Dyrks and are essential kinases found in all eukaryotes. […] This AID is to summarize the activity of these analogs in Dyrk1b.
All kinase reactions were performed using 10 uM ATP in the assay. 100% activity was taken from kinase reactions with DMSO alone (the vehicle used for compound stock solutions).

Dual specificity tyrosine-phosphorylation-regulated kinase 1B (Homo sapiens), sequence (Q9Y463 whole entry, looked up): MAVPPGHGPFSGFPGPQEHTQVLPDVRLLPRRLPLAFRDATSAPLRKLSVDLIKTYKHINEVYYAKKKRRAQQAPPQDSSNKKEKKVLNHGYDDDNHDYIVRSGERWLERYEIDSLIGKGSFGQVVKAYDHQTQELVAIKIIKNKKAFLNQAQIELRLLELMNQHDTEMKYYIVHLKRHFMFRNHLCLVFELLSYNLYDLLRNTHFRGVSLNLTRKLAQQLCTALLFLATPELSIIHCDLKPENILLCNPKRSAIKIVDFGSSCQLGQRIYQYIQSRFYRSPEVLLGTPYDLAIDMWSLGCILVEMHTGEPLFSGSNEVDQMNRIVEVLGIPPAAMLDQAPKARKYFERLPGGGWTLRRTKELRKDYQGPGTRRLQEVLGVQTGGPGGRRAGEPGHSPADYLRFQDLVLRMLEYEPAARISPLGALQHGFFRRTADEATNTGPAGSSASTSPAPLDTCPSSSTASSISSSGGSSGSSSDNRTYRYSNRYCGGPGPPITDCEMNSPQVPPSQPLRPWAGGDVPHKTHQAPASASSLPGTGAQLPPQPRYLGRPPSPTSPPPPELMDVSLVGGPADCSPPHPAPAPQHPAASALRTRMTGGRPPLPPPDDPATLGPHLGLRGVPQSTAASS

Potency, active:
CC(Nc1ncnc2ccc(-c3ccc4c(c3)OCO4)cc12)c1ccco1 (stereo not drawn) 8.14 µM
c1nc(N2CCOCC2)c2cc(-c3ccc4c(c3)OCO4)ccc2n1 5.22 µM
CN(Cc1cncn1C)c1ncnc2ccc(-c3ccc4c(c3)OCO4)cc12 15 µM
